From PubChem BioAssay (NCI)
This is part of a sample that, as a whole, favours compounds with a hit. Of some 83,000 tested, about 20% had one in any assay.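 The endpoint reported here, percent growth, reads 100 for growth as untreated, 0 for no net growth and -100 for all cells dead.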 Values without a mark were called inactive. The source made the active and inactive calls. The calls were made as follows: active = growth percent below 10; inactive = the rest.

Test system: KM12 colon
Assay: NCI-60 one-dose screen, 48 h (100 = growth as untreated, 0 = no growth, -100 = all killed)
Conditions: 10 µM unless noted

SMILES | growth
CC(=O)NC(C)(C)C(=O)N1CCC[C@H]1C(=O)NC(C)(C)C(=O)N[C@@H](C)C(=O)NC(C)(C)C(=O)NC(C)(C)C(=O)N[C@@H](CCC(N)=O)C(=O)NC(C)(C)C(=O)N[C@H](C(=O)NC(C)(C)C(=O)NCC(=O)N[C@@H](CC(C)C)C(=O)NC(C)(C)C(=O)N1CCC[C@H]1C(=O)N[C@H](C(=O)NC(C)(C)C(=O)NC(C)(C)C(=O)N[C@@H](CCC(N)=O)C(=O)N[C@@H](CCC(N)=O)C(=O)N[C@H](CO)Cc1ccccc1)C(C)C)C(C)C | 35.7% [4.25 µM]
NC(=S)N/N=C(/C=C/c1cn(-c2ccccc2)nc1-c1ccc(Cl)cc1)c1cc2ccccc2oc1=O | 36.2%
Cc1ccc(/C=C/c2nn3c(-c4ccco4)nnc3s2)cc1 | 103%
COCCOc1ccc(-c2csc(NC(C)=O)n2)cc1NS(=O)(=O)c1cccc2c(N(C)C)cccc12 | 97.1%
COc1cc2cc(Oc3ccc(NC(=O)c4cccc(C(F)(F)F)c4)cc3)c(C)nc2cc1OCCN(C)C | 76.9%
C=C(C)[C@@H]1CC[C@]2(COS(C)(=O)=O)CC[C@]3(C)[C@H](CC[C@@H]4[C@@]5(C)CCCNC(C)(C)[C@@H]5CC[C@]43C)[C@@H]12 | 26.2%
NC(=O)C(=Cc1ccc(Cl)cc1)C(N)=O | 85.2%
CCc1ccc(NC(=O)N[C@@H](Cc2cccc(F)c2)C(=O)N[C@@H]2C(=O)N3CCC[C@H]3C(=O)N3CCCC[C@H]3C(=O)N[C@@H](C)C(=O)N3C[C@H](C)C[C@H]3C(=O)O[C@H]2C)c(F)c1 | 33.6%
O=C1c2cc(Br)ccc2-n2c1nc1cc(Br)ccc1c2=O | 77.5%
C/C=C/[C@@H]1C=C[C@@H]2C[C@H](C)CC[C@H]2[C@]1(C)/C(O)=C1/C(=O)[C@H](CO)N(C)C1=O | 47.2%
CCOC(=O)c1ccc(N/C=C/C(=O)c2ccccc2)cc1 | 98.5%
CC(=O)C1=NN(c2ccc(Cl)cc2)C(=O)CN1C | 102%
CCn1c2ccc(/C=N/OCCCN(C)C)cc2c2cc(/C=N/OCCCN(C)C)ccc21 | 17.1%
Cc1ccc(C2CC(c3ccc(Nc4nc(NCCO)nc(Nc5ccc(Cl)cc5)n4)cc3)=Nc3c(N)nc(N)nc3N2)cc1 (stereo not given) | -88% (active)
Cn1ccnc1C(=O)/C=C/c1ccc(C(=O)Nc2ccc(NC(=O)CCNC(=O)c3csc(Br)n3)cc2)cc1 | 33.3%
COc1cc(/C=N/n2cnc3oc(-c4ccccc4)cc3c2=N)cc(CN2CCCC2)c1O | 11.2%
Cn1cc(-c2nn3c(=O)cc(-c4ccccc4)nc3s2)c2cc(F)ccc21 | 55.2%
CCNC(=NCCCN(C)C)N/C(N)=N/c1nc2ccccc2s1 | 93.9%
CS(=O)(=O)c1ccc2c(c1)c1c(n2S(=O)(=O)c2ccc(Cl)cc2)CCCC1 | 29.3%
O=C(CSc1nnc(-c2ccc(Cl)cc2)n1-c1ccccc1)Nc1ccc(F)cc1 | 82.4%
O=[N+]([O-])c1ccc(-c2nnc(SCc3ccc(O)c4ncccc34)n2-c2ccccc2)cc1 | 19.2%
COc1cc2c3c(n(CCCN4CCC[C@H]4C(N)=O)c(=O)c2cc1OC)-c1cc2c(cc1C3=O)OCO2 | 26.1%
O=C1[C@@H]2Cc3c([nH]c4ccccc34)[C@H](c3c(Cl)cccc3Cl)N2C(=O)CN1C1CCN(Cc2ccccc2)CC1 | 30.2%
COc1ccc(C(=O)c2c(N)c(C#N)cn2-c2cccc(OC)c2)cc1 | 23.7%
Nc1ccc(-c2nnc(SCc3ccc(O)c4ncccc34)o2)cc1 | 0.48% (active)
C/C(=N/Nc1nc(N/N=C(/C)c2ccc([N+](=O)[O-])cc2)nc(N2CCOCC2)n1)c1ccc([N+](=O)[O-])cc1 | 82.2%
O=C1c2c(O)cc(O)cc2O[C@@H](c2ccc(O)cc2)[C@@H]1c1c(O)cc(O)c2c(=O)cc(-c3ccc(O)c(O)c3)oc12 | 97.1%
COc1ccc2c(c1)oc1c3[nH]c4ccccc4c3c3c(c21)C(=O)N(O)C3=O | 48%
COc1cc2c3c(n(CCCNC4CCCCC4)c(=O)c2cc1OC)-c1cc2c(cc1C3=O)OCO2 | 57.4%
C=CCn1c(SCC(=O)Nc2cccc(C(=O)/C=C/c3cc(OC)c(OC)c(OC)c3)c2)nc2ccccc2c1=O | 46.3%
